The source of these data is the supplement of paper PMC6555819.

Holding throughout (experiment): PBM binding z-score (relative to random genomic background probes); higher = stronger binding; sequences stand for … in GC…GCGATTGACAGCGTAGAATGAAGG
Assay [1] concerns FXR:RXRa (NR concentration 270 nM, RXRa partner concentration 90 nM). In short, it runs like this:
(§1)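 Scanned fluorescence from custom Agilent 4×180K protein-binding microarrays was regression-normalized. Binding z-scores use random background probes as reference. Ligand-free nuclear receptor dimers were incubated on the arrays for 1 h and detected with antibodies against each partner (one per run).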

Assay [2] has as its system LXRa:RXRa (NR concentration 270 nM, RXRa partner concentration 90 nM). In short, it runs like this:
as §1

Assay [3] relates to LXRa homodimer (NR concentration 270 nM). In short, it runs like this: as §1
The test system of assay [4] is LXRb:RXRa (NR concentration 270 nM, RXRa partner concentration 90 nM). In short, it runs like this:
as §1

Assay [5] deals with LXRb homodimer (NR concentration 270 nM). In short, it runs like this:
as §1

The test system of assay [6] is PPARa:RXRa (NR concentration 270 nM, RXRa partner concentration 90 nM). In short, it runs like this: as §1
For assay [7], the system named is PPARg:RXRa (NR concentration 180 nM, RXRa partner concentration 90 nM). In short, it runs like this:
as §1

In assay [8] the test system is PPARg:RXRa 270nM:90nM, anti-RXR (NR concentration 270 nM, RXRa partner concentration 90 nM). The method, boiled down:
as §1

Assay [9] relates to PPARg:RXRa 30nM:10nM, anti-RXR (NR concentration 30 nM, RXRa partner concentration 10 nM). The method, boiled down: as §1
The test system of assay [10] is PPARg:RXRa 90nM:30nM, anti-RXR (NR concentration 90 nM, RXRa partner concentration 30 nM). In short, it runs like this:
as §1

In assay [11] the test system is PPARg:RXRa DBDmut IVT, anti-RXR (DBD mutation: RXRa K156A/R161A, NR concentration 270 nM, RXRa partner concentration 90 nM). The method, boiled down:
as §1

Assay [12] deals with PPARg:RXRa IVT, anti-PPARg (NR concentration 270 nM, RXRa partner concentration 90 nM). The method, boiled down: as §1
The subject of assay [13] is PPARg DBDmut:RXRa IVT, anti-PPARg (DBD mutation: PPARg1 K132A/R137A, NR concentration 270 nM, RXRa partner concentration 90 nM). In short, it runs like this: as §1
The subject of assay [14] is PPARg DBDmut IVT, anti-PPARg (DBD mutation: PPARg1 K132A/R137A, NR concentration 270 nM). The method, boiled down: as §1
Assay [15] concerns PPARg homodimer (NR concentration 180 nM). The method, boiled down: as §1
Assay [16] has as its system PXR:RXRa (NR concentration 270 nM, RXRa partner concentration 90 nM). The method, boiled down: as §1
Assay [17] deals with PXR homodimer (NR concentration 270 nM). In short, it runs like this: as §1
Assay [18] relates to RARa:RXR (NR concentration 270 nM, RXRa partner concentration 90 nM). The method, boiled down: as §1
For assay [19], the system named is RARa homodimer (NR concentration 270 nM). The method, boiled down:
as §1

The subject of assay [20] is RARb:RXRa (NR concentration 270 nM, RXRa partner concentration 90 nM). In short, it runs like this:
as §1

Consider TCTGCTAGGTCAACGATGGTCAGATAATCTGCTA, for which the PBM binding z-score is 3.65 in [1]; 2.85 in [2]; 0.0239 in assay [3]; 1.94 in assay [4]; 0.0958 in assay [5]; 3.3 in assay [6]. The PBM binding z-score amounted to 2.82 in assay [7]; 3.22 in [8]; 2.1 in assay [9]; 2.55 in [10]; 4.35 in assay [11]; 4.34 in assay [12]. The PBM binding z-score is -0.0109 in assay [13]; 0.256 in assay [14]; 1.82 in [15]; 2.15 in [16]; -0.779 in assay [17]; 2.44 in assay [18]. For the same sequence, the figures for the PBM binding z-score in assay [19] and in assay [20] were -0.13 and 4.26, respectively.

As to TCGAGTAGGTTAGGCGCATTCAGAATGGCGTCGA, the PBM binding z-score in assay [1] was -0.434; in [2], -0.29; in [3], -0.682; in assay [4], -0.547; in [5], -1.16; in assay [6], 0.216. Moreover, the PBM binding z-score in [7] is -0.326; in [8] it was 0.786; in [9], 0.835; in assay [10], 0.489; in [11], 1.8; in assay [12], 0.832. For the same sequence, the PBM binding z-score in assay [13] was -1.24; in [14], -1.21; in assay [15], -1.2; in assay [16], -0.58; in assay [17] it was -0.715; in assay [18], -0.497. Further, the figures for the PBM binding z-score in [19] and in assay [20] were -1.02 and 0.105, respectively.

Take ATCTCTAGGTATCCAAGTTCAGTGAATGCCGAAC: the PBM binding z-score in [1] is 0.313; in assay [2], 0.879; in assay [3], 2; in assay [4], 0.57; in [5], 0.976; in [6], 0.511. Further, the PBM binding z-score in [7] came to 0.0341; in [8] it was 0.21; in assay [9] it was 0.21; in assay [10], 0.503; in assay [11] it was 0.377; in assay [12] it was 0.859. Besides, the PBM binding z-score in assay [13] is 0.495; in assay [14] it was 0.766; in assay [15], 1.01; in assay [16] it was 1.5; in assay [17], 1.56; in assay [18], 0.618. Also, the values for the PBM binding z-score in [19] and in assay [20] were 0.883 and 0.966, respectively.

As to CGTCCAAGGTCTGAGAGGTCAGTGAATGCCGAGT, the PBM binding z-score is 1.6 in assay [1]; 1.76 in [2]; 0.726 in assay [3]; 1.58 in assay [4]; -0.51 in assay [5]; 2.29 in [6]. Moreover, the PBM binding z-score is -0.0569 in assay [7]; 0.729 in assay [8]; -0.614 in assay [9]; -0.154 in [10]; 0.28 in assay [11]; 0.77 in assay [12]. Also, the PBM binding z-score in [13] is -0.424; in assay [14], -1.57; in assay [15] it was 1.81; in assay [16], 2.94; in assay [17], 1.65; in [18], 2.79. Also, the PBM binding z-score in [19] came to 0.0831; in assay [20], 3.24.

Turning to CGTCCAAGGTCAGAGAGGTGAGTGAATGCCGAGT, the PBM binding z-score in assay [1] came to 4.98; in assay [2] it was 3.29; in assay [3], 0.18; in assay [4], 2.43; in assay [5], 0.0466; in assay [6] it was 4.06. In addition, the PBM binding z-score in assay [7] was 2.73; in assay [8], 2.95; in assay [9], 0.53; in [10], 1.78; in assay [11] it was 2.79; in assay [12] it was 3.19. Moreover, the PBM binding z-score in [13] is -0.199; in assay [14], -0.145; in [15], 3.3; in assay [16], 3.15; in [17] it was 1.96; in assay [18] it was 3.43. Moreover, the values for the PBM binding z-score in assay [19] and in assay [20] were 0.424 and 4.78, respectively.

Turning to GGAACGAGGGCAAGTTGATATCAGAGTTTGATGG, the PBM binding z-score is 0.903 in assay [1]; 0.358 in [2]; -0.105 in assay [3]; 0.453 in assay [4]; -0.362 in assay [5]; 1.73 in [6]. Besides, the PBM binding z-score was 1.22 in assay [7]; 1 in assay [8]; 0.0363 in assay [9]; 0.552 in [10]; 3.98 in assay [11]; 2.65 in assay [12]. The PBM binding z-score in [13] was 0.634; in assay [14], 0.177; in [15], 0.61; in [16], 0.864; in [17], 0.655; in assay [18], 0.687. Besides, the PBM binding z-score is -0.152 in assay [19] and 2.57 in assay [20].

Consider TGATATAGGTAAATGCTAGGTGAAAGTCCGATCT, for which the PBM binding z-score in [1] is 0.297; in [2] it was 0.127; in assay [3], 0.0779; in assay [4] it was -0.0435; in [5], -0.105; in assay [6], 1.62. Also, the PBM binding z-score in [7] worked out at 1.45; in assay [8], 1.84; in assay [9], 1.05; in [10], 1.44; in assay [11], 4.45; in assay [12], 3.66. Also, the PBM binding z-score in assay [13] was 0.978; in assay [14] it was 0.956; in [15] it was 0.829; in assay [16] it was -0.09; in assay [17], 0.293; in assay [18] it was 0.178. Further, the PBM binding z-score is 1.15 in assay [19] and 0.212 in [20].
